6 molecules from PubChem BioAssay (Tox21) can be followed below.

Several values for one entry are separate records, joined by “and”; a condition that tells them apart may be missing. Equal entries are not always repeated. Results filed as inconclusive are left out. Some structures have more than one record in an assay (separate samples or runs), and their calls can disagree. Activity calls are given as the source filed them. Unless noted, calls come from the whole dose curve.

Assay [1] is described as follows: Nuclear factor erythroid 2-related factor 2/antioxidant responsive element (Nrf2/ARE) small molecule agonists: qHTS cell viability counter screen in human keratinocytes (AID 1919968; active = well fitted curve in the direction sought with a large enough effect in the repeat runs; an effect the other way counts as inactive or inconclusive; note: nearly all actives have a fitted effect of over 55% in size). The gist of the method:
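Parallel cytotoxicity read: KeratinoSens HaCaT cells, compound treatment 23 h, viability by CellTiter-Fluor fluorescence 1 h post-reagent.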
(In general: qHTS replaces the single test concentration by a dilution series.)

Assay [2] in a line: Nuclear factor erythroid 2-related factor 2/antioxidant responsive element (Nrf2/ARE) small molecule agonists: luciferase reporter gene qHTS assay in human keratinocytes (AID 1919969; note: nearly all actives have a fitted effect of over 35% in size; note: potency is the fitted concentration of half-maximal effect). (In general: A reporter such as luciferase makes a cellular process visible.)
The target in assay [3] is Gonadotropin-releasing hormone receptor (Homo sapiens) (UniProt P30968). Nature of the assay: Human gonadotropin-releasing hormone receptor (GnRHR) small molecule agonists, calcium flux assay in GnRHR-HEK293 cells (AID 1920063). Note: nearly all actives have a fitted effect of over 35% in size. The gist of the method:
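Calcium flux, agonist mode, human GnRHR stably integrated in HEK293; dye 1 h at 37 C before compound; Ex/Em=480/540 kinetic read, 3 min; 15 concentrations, triplicate.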

For assay [4], the target named is KiSS-1 receptor (Homo sapiens) (UniProt Q969F8). Put plainly: Human kisspeptin (KISS1R) small molecule agonists, calcium flux assay in KISS1R-HEK293 cells (AID 1920064; active = well fitted curve in the direction sought with a large enough effect in the repeat runs; an effect the other way counts as inactive or inconclusive). The gist of the method:
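Triplicate 15-concentration series were applied to dye-loaded human KISS1R HEK293 cells, and agonist-evoked calcium fluorescence was captured for 3 min.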
For orientation: Calcium assays in cells follow changes in intracellular calcium, usually with a dye or a luminescent sensor.

Assay [5] can be described thus: p53 small molecule agonists, cell-based qHTS assay with human liver microsomes: qHTS cell viability counter screen (AID 1963579). Note: nearly all actives have a fitted effect of over 45% in size. The gist of the method: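 In this multiplexed counter screen, the reporter plates were subsequently treated with CellTiter-Glo so that cell viability, reflected by luminescence, could be recorded for p53RE-bla cells dosed 16 h with compounds under microsomal activation (HLM and NADPH).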

Assay [6] is described as follows: p53 small molecule agonists, cell-based qHTS assay with rat liver microsomes: qHTS cell viability counter screen (AID 1963580). Note: nearly all actives have a fitted effect of over 45% in size. The gist of the method:
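Cytotoxicity counter screen: intracellular ATP read by CellTiter-Glo luminescence in the p53 reporter wells. HCT-116 p53RE-bla cells were treated for 16 h at 37 C alongside rat liver microsomes and NADPH, each 0.5 mg/mL final.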

Assay [7] is described as follows: p53 small molecule agonists, cell-based qHTS assay: qHTS cell viability counter screen (AID 1963581). Note: nearly all actives have a fitted effect of over 45% in size. Note: potency is the fitted concentration of half-maximal effect. The gist of the method:
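Multiplexed with the reporter read, a CellTiter-Glo step (30 min, room temperature) gauges ATP-based viability of HCT-116 p53RE-bla cells after 16 h compound incubation at 37 C.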

The nature of assay [8]: p53 small molecule agonists, cell-based qHTS assay (AID 1963582; active = well fitted activation curve with a large enough effect in the signal ratio in the repeat runs, not every such curve was filed as active; the % refers to the signal ratio). The gist of the method: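 Beta-lactamase reporter cells (p53RE-bla) treated with compounds for 16 h at 37 C; FRET substrate, 2 h, room temperature; fluorescence intensity.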
The nature of assay [9]: cAMP Responsive Elements (CRE) small molecule agonists, cell-based qHTS assay (AID 1963590). The gist of the method:
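Quantitative HTS for CRE agonists: HEK 293T CRE-bla cells, overnight plating, 3 h compound incubation at 37 C/5% CO2, then 2 h room-temperature LiveBLAzer B/G FRET substrate loading.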

Assay [10] is described as follows: cAMP Responsive Elements (CRE) small molecule antagonists, cell-based qHTS assay (AID 1963591; active = well fitted inhibition curve with a large enough effect in the signal ratio in the repeat runs, not every such curve was filed as active; the % refers to the signal ratio; note: potency is the fitted concentration of half-maximal effect). The gist of the method: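 Fluorescence intensity from cleaved LiveBLAzer B/G substrate (2 h, room temperature) quantified CRE-bla activity in HEK 293T cells exposed 3 h to compound with 0.25 uM final NKH477.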
Assay [11] has as its target Beta-2 adrenergic receptor (Homo sapiens) (UniProt P07550). Nature of the assay: Adrenergic beta2 receptor (ADRB2) small molecule agonists, cell-based qHTS assay (AID 1963593).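 Note: CHO cells stably overexpressing human ADRB2.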 The gist of the method:
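CHO cells stably over-expressing ADRB2 were plated overnight at 37C, then dosed with compounds plus a stimulation mix containing 100uM IBMX and 25uM Ro-20-1724 for 0.5hr at room temperature. cAMP was measured by HTRF competition, 1hr.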

Assay [12] deals with D(2) dopamine receptor (Homo sapiens) (UniProt P14416). Nature of the assay: Dopamine D2 receptor (DRD2) small molecule agonists, cell-based qHTS assay (AID 1963594). Note: nearly all actives have a fitted effect of over 35% in size. Note: potency is the fitted concentration of half-maximal effect. The gist of the method: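 cAMP accumulation in DRD2-HEK293 cells measured by HTRF after 1 h detection; compounds added 10 min before NKH477 (200nM […]) forskolin-analogue stimulation, 30 min at room temperature, with Ro20-1724 present at 0.1 mM final.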
Chain of D(2) dopamine receptor (Homo sapiens) (P14416 whole entry, looked up): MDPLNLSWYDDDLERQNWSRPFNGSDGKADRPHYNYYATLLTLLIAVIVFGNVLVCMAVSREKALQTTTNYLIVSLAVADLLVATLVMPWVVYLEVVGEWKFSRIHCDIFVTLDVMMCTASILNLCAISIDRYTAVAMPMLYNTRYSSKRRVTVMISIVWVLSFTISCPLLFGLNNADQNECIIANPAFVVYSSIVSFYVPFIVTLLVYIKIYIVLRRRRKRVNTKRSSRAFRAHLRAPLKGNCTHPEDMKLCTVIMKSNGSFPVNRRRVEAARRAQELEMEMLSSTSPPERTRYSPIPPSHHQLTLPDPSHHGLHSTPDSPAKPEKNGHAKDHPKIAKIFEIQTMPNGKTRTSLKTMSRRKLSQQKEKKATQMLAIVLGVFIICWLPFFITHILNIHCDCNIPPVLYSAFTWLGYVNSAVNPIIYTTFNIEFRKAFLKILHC

Assay [13] in a line: p53 small molecule agonists, cell-based qHTS assay with rat liver microsomes (AID 1963578). The gist of the method: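 With rat liver microsomes and NADPH present (0.5 mg/mL final each), p53RE-bla cells are treated with compound for 16 h at 37 C. LiveBLAzer detection mixture is then applied for 2 h at room temperature in the dark.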
Assay [14] deals with 5-hydroxytryptamine receptor 2A (Homo sapiens) (UniProt P28223). Put plainly: 5-hydroxytryptamine receptor 2A (HTR2A) small molecule antagonists, cell-based qHTS assay (AID 1963586). Note: nearly all actives have a fitted effect of over 45% in size. The gist of the method: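 CHO cells stably expressing human HTR2A were plated for 18 h at 37 C, then loaded with calcium dye for 1 h. Compounds were preincubated 5 min at room temperature before DOI (4 nM solution) was added. Kinetic fluorescence was read for 3 min.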
Chain of 5-hydroxytryptamine receptor 2A (Homo sapiens) (P28223 whole entry, looked up): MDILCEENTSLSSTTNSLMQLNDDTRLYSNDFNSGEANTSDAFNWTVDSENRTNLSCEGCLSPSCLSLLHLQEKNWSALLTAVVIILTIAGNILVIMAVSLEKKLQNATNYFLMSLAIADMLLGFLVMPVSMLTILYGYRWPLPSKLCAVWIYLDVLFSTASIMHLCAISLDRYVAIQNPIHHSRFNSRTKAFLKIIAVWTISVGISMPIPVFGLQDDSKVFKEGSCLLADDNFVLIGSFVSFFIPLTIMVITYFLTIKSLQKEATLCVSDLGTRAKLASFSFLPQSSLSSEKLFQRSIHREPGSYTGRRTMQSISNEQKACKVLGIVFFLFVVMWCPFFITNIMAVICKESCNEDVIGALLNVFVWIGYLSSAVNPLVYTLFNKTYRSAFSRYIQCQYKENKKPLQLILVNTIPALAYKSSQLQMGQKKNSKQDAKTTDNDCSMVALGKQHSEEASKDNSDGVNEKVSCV

Assay [15] has the same target. Nature of the assay: 5-hydroxytryptamine receptor 2A (HTR2A) small molecule agonists, cell-based qHTS assay (AID 1963587). Note: nearly all actives have a fitted effect of over 30% in size. The gist of the method:
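Kinetic calcium-flux fluorescence (2 min, 1 sec intervals) after compound addition in agonist mode. HTR2A-CHO cells were cultured 18 h, then dye-loaded 1 h at 37 C.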

Assay [16] addresses Muscarinic acetylcholine receptor M1 (Homo sapiens) (UniProt P11229). Put plainly: Cholinergic receptor muscarinic 1 (CHRM1) small molecule antagonists, cell-based qHTS assay (AID 1963588). Note: nearly all actives have a fitted effect of over 40% in size. The gist of the method: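 Compounds were tested at 15 concentrations in three independent runs. Dye-loaded CHRM1-CHO cells were exposed 5 min at room temperature before stimulation by acetylcholine added at 50nM. Intracellular calcium was read kinetically on FDSS for 3 min.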

Assay [17] has the same target. Nature of the assay: Cholinergic receptor muscarinic 1 (CHRM1) small molecule agonists, cell-based qHTS assay (AID 1963589). Note: nearly all actives have a fitted effect of over 35% in size. The gist of the method:
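qHTS, 15-point titration, 3 independent runs: compounds pin-transferred onto dye-loaded CHRM1-CHO cells (human M1), calcium fluorescence followed every second to detect agonism.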

Assay [18] has as its target Beta-2 adrenergic receptor (Homo sapiens) (UniProt P07550). Put plainly: Adrenergic beta2 receptor (ADRB2) small molecule antagonists, cell-based qHTS assay (AID 1963592). Note: series mostly up to about 92 µM; nearly all actives have a fitted effect of over 50% in size. The gist of the method:
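Assay format: CHO-ADRB2 cells, 18-20hr seeding at 37C/5% CO2, then compound plus 1nM isoproterenol agonist mix for 0.5hr RT. Homogeneous time-resolved fluorescence cAMP detection after 1hr, expressed as 665/615 nm ratio.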

Assay [19] concerns the target D(2) dopamine receptor (Homo sapiens) (UniProt P14416). Put plainly: Dopamine D2 receptor (DRD2) small molecule antagonists, cell-based qHTS assay (AID 1963595; active = well fitted inhibition curve with a large enough effect in the signal ratio in the repeat runs, with a control signal flat; the % refers to the signal ratio). The gist of the method:
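DRD2-HEK293; 0.1 mM Ro20-1724; cpd 10 min RT; NKH477 200 nM + quinpirole 12 nM, 30 min RT; HTRF cAMP (cAMP-d2/anti-cAMP cryptate), 665/620 nm ratio after 1 h.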

Assay [20] is described as follows: G protein-coupled receptor (GPCR) small molecule agonists, calcium flux assay: HEK293 wild type cell line counter screen (AID 1920065). The gist of the method: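 Non-specific calcium responders were flagged by adding DMSO-dissolved compounds to dye-loaded cells and reading 480/540 nm fluorescence each second for 3 min; ATP served as positive control.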

Chain of Beta-2 adrenergic receptor (Homo sapiens) (P07550 whole entry, looked up): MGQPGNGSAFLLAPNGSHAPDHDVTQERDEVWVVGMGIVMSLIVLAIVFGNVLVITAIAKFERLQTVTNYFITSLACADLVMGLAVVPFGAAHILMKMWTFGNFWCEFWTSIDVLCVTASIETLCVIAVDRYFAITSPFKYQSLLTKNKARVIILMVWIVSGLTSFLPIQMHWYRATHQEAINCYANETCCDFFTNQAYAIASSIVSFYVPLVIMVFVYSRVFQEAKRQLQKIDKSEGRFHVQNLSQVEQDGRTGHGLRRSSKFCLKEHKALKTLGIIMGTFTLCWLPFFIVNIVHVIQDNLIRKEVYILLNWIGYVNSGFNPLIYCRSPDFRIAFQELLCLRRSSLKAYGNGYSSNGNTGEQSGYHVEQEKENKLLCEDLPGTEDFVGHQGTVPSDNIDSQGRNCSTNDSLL
Chain of Muscarinic acetylcholine receptor M1 (Homo sapiens) (P11229 whole entry, looked up): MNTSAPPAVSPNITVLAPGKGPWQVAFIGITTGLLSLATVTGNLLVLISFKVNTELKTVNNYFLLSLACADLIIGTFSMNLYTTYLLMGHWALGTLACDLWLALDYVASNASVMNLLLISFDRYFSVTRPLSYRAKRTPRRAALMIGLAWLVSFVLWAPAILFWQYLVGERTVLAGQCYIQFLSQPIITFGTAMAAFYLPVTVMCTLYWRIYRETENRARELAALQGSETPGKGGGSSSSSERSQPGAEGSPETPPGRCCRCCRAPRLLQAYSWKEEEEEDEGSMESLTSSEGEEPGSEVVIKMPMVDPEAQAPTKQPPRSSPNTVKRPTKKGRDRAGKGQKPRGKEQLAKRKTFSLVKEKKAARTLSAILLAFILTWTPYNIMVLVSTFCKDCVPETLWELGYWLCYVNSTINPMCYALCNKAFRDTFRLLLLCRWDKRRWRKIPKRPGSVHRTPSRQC
Chain of KiSS-1 receptor (Homo sapiens) (Q969F8 whole entry, looked up): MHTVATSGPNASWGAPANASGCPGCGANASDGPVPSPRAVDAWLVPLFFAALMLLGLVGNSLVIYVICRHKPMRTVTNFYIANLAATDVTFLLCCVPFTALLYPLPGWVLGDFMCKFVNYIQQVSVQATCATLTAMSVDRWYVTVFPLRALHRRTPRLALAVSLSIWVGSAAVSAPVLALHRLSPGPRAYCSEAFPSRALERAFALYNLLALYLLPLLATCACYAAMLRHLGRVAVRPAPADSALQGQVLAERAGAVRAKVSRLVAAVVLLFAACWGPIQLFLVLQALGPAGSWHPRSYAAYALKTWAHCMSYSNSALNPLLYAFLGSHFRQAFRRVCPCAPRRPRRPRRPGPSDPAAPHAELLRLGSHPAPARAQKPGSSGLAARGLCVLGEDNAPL
Chain of Gonadotropin-releasing hormone receptor (Homo sapiens) (P30968 whole entry, looked up): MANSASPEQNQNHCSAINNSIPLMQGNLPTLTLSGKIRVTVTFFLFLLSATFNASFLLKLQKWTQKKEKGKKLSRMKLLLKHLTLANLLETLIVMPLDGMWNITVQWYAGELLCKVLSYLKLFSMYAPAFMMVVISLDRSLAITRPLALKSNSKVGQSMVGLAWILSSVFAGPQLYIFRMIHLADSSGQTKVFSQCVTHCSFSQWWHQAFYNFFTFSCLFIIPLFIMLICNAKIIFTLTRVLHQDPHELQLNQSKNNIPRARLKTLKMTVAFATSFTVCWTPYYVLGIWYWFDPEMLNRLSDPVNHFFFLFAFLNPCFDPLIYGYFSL

With `CN1C[C@H](C(=O)N[C@]2(C)O[C@@]3(O)[C@@H]4CCCN4C(=O)[C@H](Cc4ccccc4)N3C2=O)C=C2c3cccc4[nH]cc(c34)C[C@H]21`, the Potency entry in assay [1], in assay [2], in [3], in [4], in assay [5] and in [6] was “inactive” throughout. Moreover, the Potency result in assay [8], in [9] and in assay [11] was “inactive” throughout. In addition, the Potency in [7] was 1.45 µM (active) and inactive; in [10] it was 48.8 µM (active); in assay [12], 1.23 µM (active).

With `CCC(=O)c1ccccc1`, the Potency result in [1], in [2], in [3], in [4], in assay [13] and in assay [5] was “inactive” each time. Also, the Potency entry in assay [6], in assay [7], in [8], in assay [14], in assay [15] and in [16] was “inactive” throughout. The Potency result in [17], in assay [9], in [10], in assay [18], in assay [11] and in assay [12] was “inactive” each time. The Potency entry in assay [19] is “inactive”.

As for `O=C(CBr)c1ccc(O)cc1`, the Potency result in assay [1], in [3], in [4], in [13], in [5] and in assay [6] was “inactive” throughout. Further, the Potency result in assay [14], in [15], in assay [16], in [9], in assay [10] and in [18] was “inactive” in each case. Moreover, the Potency result in assay [11], in [12] and in assay [19] was “inactive” each time. Moreover, the Potency in assay [2] was 68.6 µM (active).

In the case of `COP(=S)(OC)SCn1nnc2ccccc2c1=O`, the Potency entry in assay [1], in assay [3], in [4], in assay [5], in assay [6] and in assay [7] was “inactive” in each case. Besides, the Potency result in [8], in assay [14], in [15], in [16], in assay [17] and in assay [9] was “inactive” in each case. The Potency result in [10], in assay [18], in [11], in assay [12] and in assay [19] was “inactive” each time. Further, the Potency in [2] is 53.4 µM (active) and 68.6 µM (active).

As to `CC(C)(OOC(C)(C)c1ccccc1)c1ccccc1`, the Potency entry in assay [1], in assay [3], in assay [20], in [13], in [5] and in assay [6] was “inactive” in each case. Further, the Potency entry in assay [7], in [8], in assay [14], in assay [15], in assay [16] and in assay [17] was “inactive” in each case. Besides, the Potency entry in assay [9], in assay [10], in assay [18], in [11], in [12] and in [19] was “inactive” in each case. The Potency in [2] is 21.7 µM (active).

On to `C=C1CC[C@@]2(O)[C@H]3Cc4ccc(O)c5c4[C@@]2(CCN3CC2CC2)[C@H]1O5`, for which the Potency result in [1], in assay [2], in assay [3], in assay [4], in assay [13] and in [5] was “inactive” each time. Also, the Potency result in assay [6], in [7], in [8], in assay [14], in assay [15] and in assay [16] was “inactive” throughout. Moreover, the Potency result in assay [17], in assay [9], in [10], in [18], in assay [12] and in assay [19] was “inactive” each time.
